Results published in PubChem BioAssay (NCATS).
Results filed as inconclusive are left out. Where a call stands in place of a potency, no number is given. Active and inactive are the calls of the source. Calls follow the shape of the dose curve; as a rule, active = well fitted inhibition curve with a large enough effect; inconclusive = small, poorly fitted or top-dose-only effect; inactive = no such curve, though single readings can be large or run the other way.

Tested on: Zika virus NS2B-NS3 protease (unlinked complex)
Assay: Primary screen GU Rhodamine qHTS for Zika virus inhibitors: Unlinked NS2B-NS3 protease assay (AID 1347159); also: nearly all actives have a fitted effect of over 60% in size
Details: Recombinant ZIKV NS2B-NS3 protease, Rhodamine110 substrate fluorescence; series mostly up to 107 µM
In short: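 Percent inhibition came from the 15-min rise in Rhodamine110 fluorescence (1.5 microM substrate, ~15% conversion), normalized to no-inhibitor and no-enzyme wells and Hill-fitted. Unlinked protease, 25 nM, pH 8.0 Tris buffer; compounds up to 114 microM, 15-min preincubation.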
Potency is read from the fitted curve at half-maximal effect.

SMILES	Potency
Cc1sc2c(c1C)C(c1ccc(Cl)cc1)=N[C@@H](CC(=O)Nc1ccc(OCCOCCOCCOCCNc3cccc4c3C(=O)N(C3CCC(=O)NC3=O)C4=O)cc1)c1nnc(C)n1-2 (stereo partly drawn)	inactive
CN(C)CCC(CSc1ccccc1)Nc1ccc(S(=O)(=O)NC(=O)c2ccc(N3CCN(Cc4ccccc4-c4ccc(Cl)cc4)CC3)cc2)cc1[N+](=O)[O-] (stereo not drawn)	7.94 µM (active)
CCC(C)C(=O)Oc1cc(C)ccc1C1(COC(=O)C(C)C)CO1 (stereo not drawn)	inactive
Cc1cc(C)c(S(=O)(=O)n2cc(C)cc2C)c(C)c1	inactive
CC[C@@H](Nc1c(Nc2cccc(C(=O)N(C)C)c2O)c(=O)c1=O)c1cc(C(C)C)co1	22.4 µM (active)
O=C(Nc1ccc2[nH]c(=O)oc2c1)C(=O)N1CCC(Cc2ccc(F)cc2)CC1	inactive
CCc1c(Cl)c(O)c(Cl)c(O)c1C(=O)O[C@H]1[C@H](O)[C@H](OC)[C@H](OC/C2=C\C=C\C[C@H](O)/C(C)=C\[C@H](CC)[C@@H](O[C@@H]3OC(C)(C)[C@@H](OC(=O)C(C)C)[C@H](O)[C@@H]3O)/C(C)=C/C(C)=C/C[C@@H]([C@@H](C)O)OC2=O)O[C@@H]1C	11.2 µM (active)
CC/C(C)=C/C(=O)OC1C(OC2(C)CCC3C(C4C(C)CCC42)C3(C)C)OC(C)C(O)C1O (stereo not drawn)	14.1 µM (active)
CCC[C@@]1(CCc2ccccc2)CC(O)=C([C@H](CC)c2cccc(NS(=O)(=O)c3ccc(C(F)(F)F)cn3)c2)C(=O)O1	8.91 µM (active)
CC1(C)CC[C@]23CO[C@@]4(CCC5[C@@]6(C)CC[C@H](O[C@@H]7OC[C@H](O[C@@H]8O[C@H](CO)[C@@H](O)[C@H](O)[C@H]8O[C@@H]8OC[C@@H](O)[C@H](O)[C@H]8O)[C@H](O)[C@H]7O[C@@H]7O[C@H](CO)[C@@H](O)[C@H](O)[C@H]7O)[C@@](C)(CO)C6CC[C@@]5(C)[C@]4(C)C[C@H]2O)[C@@H]3C1 (stereo partly drawn)	inactive
CC(=O)OC1CCC2(C)C(CCC3(C)C2CC=C2C4C(C)C(C)CCC4(C)CCC23C)C1(C)C(=O)O (stereo not drawn)	3.98 µM (active)
COc1ccc2nc3n[nH]c(C)c3c(NCCOCCO)c2c1	inactive
Cc1ccc(NC(=O)C(C)C)cc1C1CCN(Cc2ccc(Oc3ccc(F)c(F)c3)cc2)CC1	inactive
O=C(Nc1ccc(Cl)cc1)Nc1cccc(-c2cccc(N3CCCC3)n2)c1	inactive
CC[C@H](C)/C=C(C)/C=C/C1=CC2=CC(=O)[C@]3(C)OC(=O)[C@@H](C(C)=O)[C@@H]3C2=CO1	10 µM (active)
O=C(Nc1ccccc1)c1ccc(Nc2nnc(-c3ccc(O)cc3)c3ccccc23)cc1	14.1 µM (active)
O=C(N[C@H]1CCN(C(=O)c2cc(C(F)(F)F)cc(C(F)(F)F)c2)[C@H](Cc2ccc(Cl)cc2)C1)c1ccnc2ccccc12	inactive
C/C(=C/C=C\C=C\Cc1cnco1)[C@@H](O)C(C)(C)C(N)=O	inactive
C=C[C@]1(C)C[C@H](O)[C@H]2C(=C)C(=O)O[C@@H]2[C@H]1C(=C)CO	inactive
C/C=C(/C)C(=O)O[C@H]1[C@H](OC(=O)/C(C)=C\C)[C@@]23C(CC1(C)C)[C@]1(CCC4[C@@]5(C)CC[C@H](O[C@@H]6O[C@H](C(=O)O)[C@@H](O)[C@H](O[C@@H]7O[C@H](CO)[C@H](O)[C@H](O)[C@H]7O[C@@H]7O[C@@H](C)[C@H](O)[C@@H](O)[C@H]7O[C@@H]7OC[C@@H](O)[C@H](O)[C@H]7O)[C@H]6O[C@@H]6O[C@H](CO)[C@H](O)[C@H](O)[C@H]6O)C(C)(C)C5CC[C@@]4(C)[C@]1(C)C[C@H]2O)O[C@H]3O (stereo partly drawn)	3.98 µM (active)
CC1(C)CC[C@]2(C(=O)O)[C@H](O)C[C@]3(C)C(=CCC4[C@@]5(C)CC[C@H](O[C@@H]6O[C@H](CO[C@@H]7OC[C@H](O)[C@H](O)[C@H]7O[C@@H]7OC[C@H](O)[C@H](O)[C@H]7O)[C@@H](O)[C@H](O)[C@H]6O)C(C)(C)C5CC[C@]43C)[C@@H]2C1 (stereo partly drawn)	inactive
COc1ccc(S(=O)(=O)Nc2cc(Cl)cc(Cl)c2OC)cc1N1CCNCC1	inactive
Cc1c(F)ccc(C(=O)Nc2cc([N+](=O)[O-])ccc2N2CCN(C)CC2)c1Cl	inactive
O=S(=O)(Cc1ccccc1)Nc1ccc(-c2ccc3c(cnn3-c3ccc(F)cc3)c2)c(C(F)(F)F)c1	20 µM (active)
C=C1CCC[C@]2(C)CC/C(=C(/CO)C(=O)OC)C[C@@H]12	20 µM (active)
Cc1ccc(CNc2ncnc3ccc(-c4ccc(CO)o4)cc23)o1	inactive
COc1ccc(C2=NC(c3ccc(Cl)cc3)C(c3ccc(Cl)cc3)N2C(=O)N2CCNC(=O)C2)c(OC(C)C)c1 (stereo not drawn)	inactive
C[C@@H]1CC[C@@]23CC[C@]4(C)[C@@](C=CC5[C@@]6(C)CC[C@H](O)C(C)(C)C6CC[C@]54C)(OC2=O)C3[C@H]1C (stereo partly drawn)	6.31 µM (active)
